Sfp inh: inhibitors of Bacillus subtilis Sfp phosphopantetheinyl transferase | Q9F4F7 | Potency, µM, for inactives: largest response in the series, negative = inhibition, most hits filed as inhibitors | 310,000 tested, 3.5% active | Biochemical Sfp PPTase activity, qHTS;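 further: the enzyme is Sfp with the accession as filed and its product quenches rhodamine fluorescence; potency means the concentration at half of the fitted maximal effect; 0% = enzyme reaction without inhibitor and -100% = no enzyme wells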
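Fluorescence-quenching assay with 15 nM Sfp, 5 uM rhodamine-CoA and 12.5 uM BHQ-2-labelled ybbR peptide in pH 7.6 Hepes/MgCl2 buffer. Enzyme was pre-incubated with compound for 15 min at room temperature. Rate was taken from the 30-min fluorescence change (525/598 nm).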
FBPA coupling cs: counter-screen for Giardia aldolase inhibitors: coupling enzyme system; coupling enzyme system counterscreen, AmpLite Red fluorescence; activity change, negative = inhibition, % at 58.2 µM, hits read low; 290,000 tested, 0.67% active; in the data active means activity change below about -30%
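Coupling enzymes only (glyceraldehyde-3-phosphate) + compound, at 57.5 uM final, 10 min RT; add substrate/coupling/AmpLite Red mix, 20 min RT; fluorescence ex 525/em 598 nm. Actives flag coupling-system interference.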
Tau fibril ThT: tau fibrillization inhibition (ThT binding) | Potency, µM (series often up to 57.4 µM), for inactives: at the highest dose activity, negative = inhibition, hits mostly inhibitors | P10636 | recombinant tau K18 P301L, heparin-induced fibrillization, ThT fluorescence | AID 1460 | 270,000 tested, 2.1% active; further: potency means the concentration at half of the fitted maximal effect; nearly all actives have a fitted effect of over 55% in size
Target sequence (P10636 561-689 P618L limits assumed): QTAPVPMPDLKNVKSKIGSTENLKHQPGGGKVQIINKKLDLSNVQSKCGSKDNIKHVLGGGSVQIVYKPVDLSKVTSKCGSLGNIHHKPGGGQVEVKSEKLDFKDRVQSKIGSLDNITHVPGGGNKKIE
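Tau K18 P301L fragment (15 uM unlabeled plus 0.24 uM Alexa 594-labeled) in 100 mM sodium acetate pH 7 with compound, fibrillization induced by 20 uM heparin for 6 hr at 37 C. Thioflavin T (30 uM) added, fluorescence read after 1 hr (ex 450, em 510 nm).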
Tau fluor counter: counter-screen for tau fibril formation inhibitors; 280,000 tested, 0.93% active; tau K18 P301L Alexa594 fluorescence, heparin fibrillization; Potency, µM (doses to about 57.7 µM), without a hit: at the top dose activity change, negative = decrease; further: potency means the concentration at half of the fitted maximal effect; nearly all actives have a fitted effect of over 55% in size
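Human tau K18 P301L (15 uM unlabeled, 0.24 uM Alexa 594-labeled) in 100 mM sodium acetate pH 7 with 20 uM heparin, 6 hr at 37 C. ThT 30 uM added, 1 hr ambient; Alexa 594 FP and total fluorescence read at 555/632 nm.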
Tau FP inhib: blocks human tau fibril formation measured by polarization; 280,000 tested, 0.39% active; Potency, µM (series often up to 57.7 µM), for inactives: at the highest dose activity, negative = inhibition, usual class: inhibitors; K18 P301L tau heparin fibrillization, Alexa594 FP, 6 h; AID 1468; P10636; further: potency means the concentration at half of the fitted maximal effect; nearly all actives have a fitted effect of over 55% in size
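Recombinant K18 P301L […], labeled with Alexa 594 at 0.24 uM over 15 uM unlabeled; heparin inducer 20 uM final; 37 C, 6 hr; FP endpoint.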
KDM4E inh: blocks human JMJD2E demethylase activity. JMJD2E catalytic domain, FDH-coupled NADH fluorescence (FDH is formaldehyde dehydrogenase). Potency, µM (titrated, usually from 57.1 µM), for inactives: at the top dose activity change, negative = inhibition, hits mostly inhibitors. B2RXH2. 230,000 tested, 1.6% active; active means well fitted inhibition curve with a large enough effect, not every such curve was filed as active; inconclusive means small, poorly fitted or top-dose-only effect, or another doubt; inactive means no such curve, though single readings can be large or run the other way;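 further: potency means the concentration at half of the fitted maximal effect; 0% = wells with enzyme and -100% = buffer wells without enzyme; nearly all actives have a fitted effect of over 50% in size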
Target sequence (B2RXH2 1-337 limits assumed): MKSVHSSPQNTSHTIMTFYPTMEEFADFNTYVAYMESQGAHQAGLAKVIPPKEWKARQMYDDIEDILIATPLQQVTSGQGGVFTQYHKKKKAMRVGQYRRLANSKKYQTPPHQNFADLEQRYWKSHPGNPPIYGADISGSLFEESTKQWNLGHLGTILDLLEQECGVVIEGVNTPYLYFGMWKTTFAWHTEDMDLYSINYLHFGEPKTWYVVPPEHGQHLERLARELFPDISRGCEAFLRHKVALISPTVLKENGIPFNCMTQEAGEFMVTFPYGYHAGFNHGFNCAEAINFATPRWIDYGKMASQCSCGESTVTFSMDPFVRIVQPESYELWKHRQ
* marks the source's active call; other numbers are inactive results; ? = inconclusive; . = no result shown; [ ] = remark or other dose. In the library only some 5.3% were active in any assay of this set; here they are far more common. Unless noted, the call rests on the fitted dose curve; in most records, active means well fitted curve in the direction sought with a large enough effect; inconclusive means small, poorly fitted or top-dose-only effect, or another doubt; inactive means no such curve, though single readings can be large; an effect the other way counts as inactive or inconclusive. Unless noted, on the % scale 0 is the no-effect control and ±100 the full control effect.

SMILES | Sfp inh | FBPA coupling cs | Tau fibril ThT | Tau fluor counter | Tau FP inhib | KDM4E inh
Cc1ccc(N2CCN(C(=O)C3CCC(CNS(=O)(=O)c4ccc(Br)s4)CC3)CC2C)cc1 (stereo not given) | . | . | ? | -6% | 14% | .
CC[C@@H](CO)NC(=O)[C@H]1C=C2c3cccc4c3c(cn4C)C[C@H]2N(C)C1 | 56µM* | -42* | ? | -24% | -1% | ?
CCC(C)NC(=O)c1c(N)n(CC2CCCO2)c2nc3ccccc3nc12 (stereo not given) | -15% | -40* | ? | ? | -15% | ?
COc1cc(C=C2C(=O)NC(=O)NC2=O)ccc1O | ? | -3 | ? | -20% | -3% | -7%
Fc1ccc(CN2CCN(c3ccc(Cl)cc3)CC2)cc1 | 4% | 1 | ? | -28% | -6% | -5%
Cc1ccccc1N1C(=O)CC(=O)NC1=O | 56µM* | 4 | 16µM* | -28% | ? | -2%
NCC[C@H](NC(=O)[C@@H](N)CCCN=C(N)N[N+](=O)[O-])C(N)=O | ? | 0 | . | . | . | .
CN1CCN(c2nc3ccccn3c(=O)c2C=C2C(=O)N(C)C(=O)N(C)C2=O)CC1 | -18% | 0 | ? | -14% | -14% | -11%
Cc1ccc(C[N+](C)(C)C)o1 | -1% | -3 | -4% | -7% | ? | -6%
O=C1NC(=O)N(c2cccc(Br)c2)C(=O)/C1=C/c1ccsc1 | 20µM* | -6 | ? | -15% | -9% | -20%
N[C@@H](Cn1cc(I)c(=O)[nH]c1=O)C(=O)O | ? | 1 | -6% | -3% | -1% | -23%
CCC[C@@H]1CC2=CC(=O)CC[C@]2(C)[C@@H]2CC[C@@]3(C)[C@H](CC[C@]3(O)CCC(=O)O)[C@H]12 | 35% | 8 | 0% | 3% | 7% | 5%
CCN(CC)C(=O)c1ccc2c(c1)C1C=CCC1C(C(=O)O)N2 (stereo not given) | 11µM* | -20 | . | . | . | .
CN(C)c1ccc(NC(=O)Oc2ccccc2)cc1 | 79µM* | -2 | 14µM* | ? | ? | ?
Oc1cccc2nc3ccccc3nc12 | -15% | -24 | 16µM* | -21% | -11% | 4%
COc1ccc(CCNCc2ccncc2)cc1OC | 45µM* | -4 | -2% | -2% | 1% | ?
Cc1ccc(N2C(=O)NC(=O)/C(=C\c3cn(CC(=O)O)c4ccccc34)C2=O)cc1 | -25% | -3 | . | . | . | .
CC(=O)OCC1=C(C(=O)O)N2C(=O)[C@@H](N)[C@@H]2SC1 | 22µM* | 0 | . | . | . | ?
CN(C)c1ccc(C=C(C#N)C#N)cc1 | 21% | -1 | ? | -7% | 0% | 7%
CC(=O)O.CC(=O)O.[Cd] | 25µM* | 0 | ? | -8% | -15% | 20µM*
CN1C(=O)C(Cc2cccc3ccccc23)C(=O)N(C)C1=O | -46% | -21 | 25µM* | -20% | ? | -26%
CC(C)C[C@H](NC(=O)[C@H](Cc1ccccc1)NC(=O)CNC(=O)[C@@H](COC(C)(C)C)NC(=O)[C@@H](N)Cc1ccc(O)cc1)C(=O)N[C@H](C(=O)O)[C@@H](C)OC(C)(C)C | 15% | -3 | . | . | . | .
O=[N+]([O-])c1cc2c(cc1CNCCc1ccc3c(c1)OCO3)OCO2 | 50µM* | -14 | -8% | -7% | 4% | 1%
COc1cccc(-n2c(=S)[nH]c3ccccc3c2=O)c1 | 17% | -1 | 0% | 5% | 2% | -7%
Cc1c(N=Nc2c(O)n(Cc3ccccc3)c(=O)[nH]c2=O)c(=O)n(-c2ccccc2)n1C | 7% | 0 | ? | -3% | -7% | 7.1µM*
CCOC(=O)c1c(/N=C/C2C(=O)NC(=S)NC2=O)sc(C)c1C | 25µM* | -10 | -17% | -1% | -3% | -4%

Screening data as filed in PubChem BioAssay.
